PBM binding z-score data for 40 sequences are collected here from the supplement of paper PMC6555819.

This experiment relates to PPARa:RXRa (NR concentration 270 nM, RXRa partner concentration 90 nM). In words: PBM binding z-score (relative to random genomic background probes); higher = stronger binding; sequences stand for … in GC…GCGATTGACAGCGTAGAATGAAGG
Here is the method: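 Protein-binding microarray (Agilent 4x180K custom design, double-stranded 60-nt probes: 5' GC cap, 34-nt variable region, 24-nt constant primer region; full probe sequence given). Purified or IVT nuclear receptor:RXRα heterodimers (3:1 NR:RXRα, mostly 270:90 nM) or homodimers were incubated for 1 h in PBS with 2% milk and no ligand, then detected with Alexa488 antibodies. Fluorescence from o1-orientation probes (~5 replicates averaged) was converted to z-scores against 500 random hg19 background probes. Variable regions are seed direct-repeat (DR0–DR5) sites, all their single-nucleotide variants and half-site ablations.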
With CCGAGTAGGTTACGAGGGGTCATTCAGTGCGAAT, the PBM binding z-score is 5.09.

Take CGAACTAGGTCATCCAGGACCGTGAATACATTGA: the PBM binding z-score was found to be 4.4.

In the case of CGAACTAGGTCGTCCAGGACAGTGAATACATTGA, the PBM binding z-score stood at 2.09.

With CGAACTAGGTCAAAGGACATTGAAAGGCGACGTA, the PBM binding z-score came out at 6.03.

CCTCGGAGGACAACAGGAGGTCATAGCTGCCAGA showed a PBM binding z-score of 3.13.

In turn, CTATGTAGGTTAAGGGAGTCATTCAGTTTGAAAG returned a PBM binding z-score of 3.21.

The sequence AGTCAAACTTCAGGACGAGGTAACGTAAAGCACG showed a PBM binding z-score of 0.0838.

CGTCCAAGGTCATAGGGGGTCAGTGAAGACAGAT returned a PBM binding z-score of 6.34.

GGAACGAGGGCATTCGAGTTCATAGCATGGCGAT came in with a PBM binding z-score of 2.7.

In turn, CGCACTAGGTCATCCAGGACAGTGAATACATTGA showed a PBM binding z-score of 4.49.

As to CCTGCGAGGTCATGGTCAGCTAATCTACAGTATG, the PBM binding z-score was found to be 5.87.

CGTCCGAGGTCATAGGAGGTCAGTGAAGACAGAT came in with a PBM binding z-score of 6.37.

Turning to GTTACAGGGTCAAGGCCAGAGTACGCGTATTGAT, the PBM binding z-score was found to be 5.59.

In the case of AGTCAAAGTTCAGGACGAGGTAACGTTAAGCACG, the PBM binding z-score is 3.34.

Sequence CCTACTGGGCCACTAAAGGTCATTGATTCAGTGA gave a PBM binding z-score of 4.62.

Consider CCGACTGGGGCAAGGTCACCATAACGCACAGCCA, for which the PBM binding z-score amounted to 4.2.

For the sequence CCAACTAGGTCAAAGGACAGTGAAAGGCGACGTA, the PBM binding z-score was determined as 5.08.

Turning to TCTGCTAGGTCAACGTTGGTCAGCTAATCTGCTA, the PBM binding z-score came to 3.2.

CGAACGAGGTCATTGACAGGACAGTGAATAGTAA gave a PBM binding z-score of 6.13.

Regarding CGTCCAAGGTCAATGCTAGATCAGTGAAAGCATT, the PBM binding z-score was found to be 4.78.

Consider CGTCCAAGGTCATATGAGGTCAGTGAAGACAGAT, for which the PBM binding z-score is 5.65.

As for CCTACTGGGCCAAAGAGGTCATTGATGCCGATAA, the PBM binding z-score was 4.55.

TAGCCTAGGTCATGGGCCAGTGTACCACGCGAAC gave a PBM binding z-score of 4.38.

For the sequence ACTCGGATGACAAAGGTCAGAGCTACGCCAGTGA, the PBM binding z-score turned out to be 4.38.

As to TACCCTAGGTCATGGGCCAGTATACCACGCGAAC, the PBM binding z-score stood at 4.51.

GATACAGGGTCAGCTACAGGCCAGAGTATGGAAA came in with a PBM binding z-score of 4.88.

As to AGTCAAAGTTCATCTAGGTCACGTAAGATATGCT, the PBM binding z-score worked out at 5.68.

Turning to CTATGTGGGTTAAGGGGGTCATTCAGTTTGAAAG, the PBM binding z-score was found to be 6.22.

Sequence CGTCAAAGTTCAACTAAGGTCACGTAAAGCACGC yielded a PBM binding z-score of 6.28.

As for CCTACGGGGCCACGAAAGGTCATTGATTCAGTGA, the PBM binding z-score is 4.69.

The sequence AGAATGAGGTTACCAAAGTTCAGGGAAACGCTTG yielded a PBM binding z-score of 4.6.

CGTCCAAGGTCTAGGTCAGTGAAAGAGACTCGAA registered a PBM binding z-score of 1.06.

In turn, CCTTACGGGTCACTGACAGGTTATAGCGTTTGGA showed a PBM binding z-score of 5.13.

CGAACGAGGTCAAAGGACAGTGAAAGGCGACGTA returned a PBM binding z-score of 6.37.

In turn, CGTCCAAGGTCATAGAGGTCAGTGAATGCCGAGT displayed a PBM binding z-score of 5.85.

On to CCTCGGAGGACAGAAGGTCAAAGCTGTCCGCTTT, for which the PBM binding z-score is 3.67.

On to GCTTACGGGTCCAAGGTTATAGCATGAATAGAAT, for which the PBM binding z-score is 1.78.

In turn, TCTAGTTGGTCACGGAGGTCACAAACGACGGGTA had a PBM binding z-score of 3.87.

The sequence TCGTGTAGGTTACGGGGGCATTCAGGGATGAAGA registered a PBM binding z-score of 4.58.

ATATGTAGGTTAGCTGAGGTCATTCAGACTAGGC: the PBM binding z-score was determined as 4.55.
